Data: PubChem BioAssay (EPA / NIEHS)
The source made the active and inactive calls. How the source made its calls: active means hit-call score of the fitted dose curve at least 0.9, where 1 is the maximum; inactive means score below 0.9.

Assays:
[1] = ATG_GRE_CIS: Attagene CIS-FACTORIAL HepG2 Assay for human Glucocorticoid Response Elements (GRE) (AID 2282947); settings: HepG2 GRE cis-reporter, Attagene multiplex mRNA; actives raise or lower the signal
Method in brief: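 Read-out: fluorescent reporter-transcript fragments separated by capillary electrophoresis after RT-PCR. Transiently transfected HepG2 cells carrying cis-element-driven reporter units were dosed for 24 h; gain or loss of signal fitted against DMSO control.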

[2] = ATG_ISRE_CIS: Attagene CIS-FACTORIAL HepG2 Assay for human Interferon Regulatory Factor 1 (IRF1) binding to an Interferon-Stimulated Response Element (ISRE) (AID 2282948); settings: HepG2 ISRE cis-reporter (Attagene), mRNA transcription readout; actives raise or lower the signal
Method in brief: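 Multiplexed mRNA reporter readout in human liver HepG2 cells: cis-element-driven reporters transfected, compound added for 24 h, transcripts amplified, fluorescently labelled and sized by capillary electrophoresis; curve fitting bidirectional against DMSO.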

[3] = ATG_M_32_CIS: Attagene CIS-FACTORIAL HepG2 Assay for M32 Transcription Factor (Internal Marker) (AID 2282949); settings: HepG2 Attagene cis-factorial M32 reporter, mRNA; actives raise or lower the signal;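 further: background control marker of the multiplexed CIS panel rather than a real target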
Method in brief: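 Using DMSO as baseline, bidirectional curve fits were applied to reporter mRNA signals. These came from transiently transfected HepG2 cells exposed for 24 h, with RNA analysed by RT-PCR, FAM primer extension, HpaI digestion and CE.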

[4] = ATG_M_06_CIS: Attagene CIS-FACTORIAL HepG2 Assay for M06 Transcription Factor (Internal Marker) (AID 2282950); settings: HepG2 Attagene CIS-FACTORIAL M06 internal marker reporter; actives raise or lower the signal
Method in brief: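 One of many multiplexed endpoints: HepG2 reporter mRNA after 24 h dosing, detected by RT-PCR and capillary electrophoresis fluorescence; gain or loss of signal analysed against DMSO.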

[5] = biological target: Hypoxia-inducible factor 1-alpha (Homo sapiens) (UniProt Q16665); assay: ATG_HIF1a_CIS: Attagene CIS-FACTORIAL HepG2 Assay for human Hypoxia Inducible Factor 1 (HIF1A) (AID 2282951); settings: HepG2 Attagene cis-factorial HIF1a reporter transcription; actives raise or lower the signal
Method in brief: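 HepG2, transient cis-reporter library, 24 h dosing. RNA → RT (oligo dT) → PCR → 6-FAM primer extension → HpaI → CE. Bidirectional curve fit vs DMSO.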

[6] = biological target: Hepatocyte nuclear factor 6 (Homo sapiens) (UniProt Q9UBC0); assay: ATG_HNF6_CIS: Attagene CIS-FACTORIAL HepG2 Assay for human Hepatocyte Nuclear Factor 6 (HNF6) (AID 2282952); settings: HepG2 Attagene cis-factorial HNF6 reporter transcription; actives raise or lower the signal
Method in brief: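 Twenty-four-hour chemical treatment of reporter-transfected HepG2 cells precedes RNA isolation, DNase-treated reverse transcription and PCR of reporter sequences. Labelled fragments are sized by capillary electrophoresis and fitted bidirectionally versus DMSO.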

[7] = biological target: Heat shock factor protein 1 (Homo sapiens) (UniProt Q00613); assay: ATG_HSE_CIS: Attagene CIS-FACTORIAL HepG2 Assay for human Heat Shock Transcription Factor 1 (HSE) (AID 2282953); settings: HepG2 HSE cis-reporter, Attagene RNA transcription; actives raise or lower the signal
Method in brief: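 Using HepG2 with transfected cis-driven reporter constructs, compound effects on endogenous factor activity are scored as reporter mRNA change at 24 h. Detection: RT-PCR, HpaI digestion, capillary electrophoresis; bidirectional fitting to DMSO.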

[8] = ATG_MRE_CIS: Attagene CIS-FACTORIAL HepG2 Assay for human Metal Responsive Element (MRE) (AID 2282954); settings: HepG2 MRE cis-reporter transcription, Attagene multiplex; actives raise or lower the signal
Method in brief: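 RT-PCR/capillary electrophoresis readout of reporter mRNA, 24 h post-dosing, in HepG2 cells transfected with multiplexed cis-regulated reporter constructs. Gain or loss of signal fitted bidirectionally against DMSO baseline.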

[9] = ATG_PBREM_CIS: Attagene CIS-FACTORIAL HepG2 Assay for human Phenobarbital-responsive Enhancer Module (PBREM) (AID 2282955); settings: HepG2 PBREM cis-reporter, Attagene multiplexed transcription; actives raise or lower the signal
Method in brief: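 HepG2, transient MRTU transfection, 24 h dosing; RNA → oligo(dT) RT → PCR → 6-FAM extension → HpaI → CE. Bidirectional fit vs DMSO.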

Measured: AC50

Sequence of Hepatocyte nuclear factor 6 (Homo sapiens) (Q9UBC0 whole entry, looked up, the tested form may be a part): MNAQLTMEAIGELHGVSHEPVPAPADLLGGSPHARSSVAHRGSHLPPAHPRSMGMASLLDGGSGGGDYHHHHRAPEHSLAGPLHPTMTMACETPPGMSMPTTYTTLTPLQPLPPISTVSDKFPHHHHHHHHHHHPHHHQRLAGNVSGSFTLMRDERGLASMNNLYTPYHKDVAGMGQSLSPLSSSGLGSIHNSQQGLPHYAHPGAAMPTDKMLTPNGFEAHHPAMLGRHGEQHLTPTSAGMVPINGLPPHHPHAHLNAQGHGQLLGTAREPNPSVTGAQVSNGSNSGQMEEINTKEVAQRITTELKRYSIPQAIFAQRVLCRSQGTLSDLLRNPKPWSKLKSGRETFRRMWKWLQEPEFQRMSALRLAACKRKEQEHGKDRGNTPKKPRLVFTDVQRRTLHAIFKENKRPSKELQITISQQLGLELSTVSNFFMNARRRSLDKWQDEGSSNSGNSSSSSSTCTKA
Sequence of Hypoxia-inducible factor 1-alpha (Homo sapiens) (Q16665 whole entry, looked up): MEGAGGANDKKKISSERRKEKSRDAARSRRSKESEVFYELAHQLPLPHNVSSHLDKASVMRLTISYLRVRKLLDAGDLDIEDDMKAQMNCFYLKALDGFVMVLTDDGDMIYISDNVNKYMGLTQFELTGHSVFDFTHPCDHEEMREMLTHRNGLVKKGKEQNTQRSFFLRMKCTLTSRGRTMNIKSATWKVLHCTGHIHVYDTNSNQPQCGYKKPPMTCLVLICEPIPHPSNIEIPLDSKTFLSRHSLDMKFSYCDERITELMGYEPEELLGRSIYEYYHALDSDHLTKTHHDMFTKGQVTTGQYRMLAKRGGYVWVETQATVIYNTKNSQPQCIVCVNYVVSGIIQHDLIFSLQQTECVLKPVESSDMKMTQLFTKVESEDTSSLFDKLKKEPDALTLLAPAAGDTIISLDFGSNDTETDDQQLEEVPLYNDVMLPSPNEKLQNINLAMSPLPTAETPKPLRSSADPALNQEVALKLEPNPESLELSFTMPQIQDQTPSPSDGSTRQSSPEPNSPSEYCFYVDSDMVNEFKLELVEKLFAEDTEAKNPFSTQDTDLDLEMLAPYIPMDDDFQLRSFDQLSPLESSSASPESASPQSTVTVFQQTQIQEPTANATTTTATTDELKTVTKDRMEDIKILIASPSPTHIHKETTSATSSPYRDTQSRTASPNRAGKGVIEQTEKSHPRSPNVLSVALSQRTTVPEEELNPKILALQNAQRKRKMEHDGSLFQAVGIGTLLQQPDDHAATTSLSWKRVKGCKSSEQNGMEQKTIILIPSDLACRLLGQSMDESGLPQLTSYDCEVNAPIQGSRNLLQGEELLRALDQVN
Sequence of Heat shock factor protein 1 (Homo sapiens) (Q00613 whole entry, looked up): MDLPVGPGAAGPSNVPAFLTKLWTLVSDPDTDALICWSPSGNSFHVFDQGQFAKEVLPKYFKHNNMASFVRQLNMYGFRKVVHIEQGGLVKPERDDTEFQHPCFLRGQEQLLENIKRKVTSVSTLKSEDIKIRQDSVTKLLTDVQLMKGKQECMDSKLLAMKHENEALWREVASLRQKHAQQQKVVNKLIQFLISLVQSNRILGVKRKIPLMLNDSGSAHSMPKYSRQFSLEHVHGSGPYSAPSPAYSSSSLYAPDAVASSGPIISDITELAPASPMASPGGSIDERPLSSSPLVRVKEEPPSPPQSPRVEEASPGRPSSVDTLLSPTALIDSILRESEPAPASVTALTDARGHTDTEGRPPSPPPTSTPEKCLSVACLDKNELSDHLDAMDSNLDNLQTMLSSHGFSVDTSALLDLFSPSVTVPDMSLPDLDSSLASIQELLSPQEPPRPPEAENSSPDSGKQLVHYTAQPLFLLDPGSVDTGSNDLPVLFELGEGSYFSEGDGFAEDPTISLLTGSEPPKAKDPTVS

CCCCC(CC)COCC1CO1 (configuration not stated)
inactive: all assays above

COCc1c(C(C)C)nc(C(C)C)c(/C=C/[C@@H](O)C[C@@H](O)CC(=O)O)c1-c1ccc(F)cc1
not listed: [8]
inactive: all other assays above

c1ccc2c(c1)ccc1ncccc12
active: [2] 150 µM
not listed: [8]
inactive: all other assays above

CCCCCC(C)O (configuration not stated)
inactive: all assays above

[Cl][Bi]([Cl])([c]1ccccc1)([c]1ccccc1)[c]1ccccc1
active: [2] 2.74 µM | [7] 5.52 µM | [8] 6.46 µM
inactive: all other assays above

CC(CC=O)CCCC(C)(C)O (configuration not stated)
not listed: [7] | [9]
inactive: all other assays above

C=CCOCC(O)CCl (configuration not stated)
not listed: [7] | [9]
inactive: all other assays above

ON(Cc1ccccc1)Cc1ccccc1
not listed: [7]
inactive: all other assays above

C=C[Si](OC(C)=O)(OC(C)=O)OC(C)=O
not listed: [8]
inactive: all other assays above

OCCNCc1ccccc1
not listed: [7]
inactive: all other assays above

CC(=O)Nc1nnc(S(N)(=O)=O)s1
inactive: all assays above

c1ccc(CNCc2ccccc2)cc1
inactive: all assays above

CCOC(=O)Cc1cccc2ccccc12
not listed: [7]
inactive: all other assays above

[Cl][Nd]([Cl])[Cl]
inactive: all assays above

O=C1CCCN1CCO
inactive: all assays above

COc1ccc2nc(N)sc2c1
not listed: [7]
inactive: all other assays above

Cc1ccc(C(C)c2ccc(C)c(C)c2)cc1C
active: [1] 24.8 µM | [5] 26.1 µM | [7] 100 µM | [8] 181 µM
inactive: all other assays above
